Inconclusive results are not listed. The source made the active and inactive calls. The calls were made as follows, unless noted: active = hit-call score of the fitted dose curve at least 0.9, where 1 is the maximum; inactive = score below 0.9.
What was measured:
[1] = target: Oxysterols receptor LXR-alpha (Homo sapiens) (UniProt Q13133); assay: ATG_LXRa_TRANS: Attagene TRANS-FACTORIAL HepG2 Assay for human Liver X Receptor alpha (LXRa) (AID 2282980; active = hit-call score of the fitted dose curve at least 0.9, where 1 is the maximum); details: HepG2 Attagene TRANS reporter, LXRa transactivation
Method in brief: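 Chemical-induced reporter mRNA measured by RT-PCR with fluorescent labelling and capillary electrophoresis after 24 h dosing of transiently transfected HepG2 cells expressing exogenous NR-Gal4 chimeras; increases scored against DMSO baseline.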

[2] = target: Oxysterols receptor LXR-beta (Homo sapiens) (UniProt P55055); assay: ATG_LXRb_TRANS: Attagene TRANS-FACTORIAL HepG2 Assay for human Liver X Receptor beta (LXRb) (AID 2282981; active = hit-call score of the fitted dose curve at least 0.9, where 1 is the maximum); details: HepG2 Attagene TRANS GAL4-LXRb reporter, mRNA
Method in brief: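 Multiplexed reporter assay, HepG2, 24 h dosing. Fluorescence of labelled RT-PCR products after capillary electrophoresis gives transcript level; positive fitting direction relative to DMSO.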

[3] = ATG_M_32_TRANS: Attagene TRANS-FACTORIAL HepG2 Assay for M32 Transcription Factor (Internal Marker) (AID 2282984; active = hit-call score of the fitted dose curve at least 0.9, where 1 is the maximum;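 also: transcript level of a background control reporter unit measured by RT-PCR and capillary electrophoresis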); details: HepG2 Attagene TRANS M32 internal marker reporter
Method in brief: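 Internal-marker readout from a multiplexed transcription reporter panel. HepG2 cells were transfected with GAL4-UAS reporter units, treated 24 hours, and reporter transcript levels determined by fluorescence after RT-PCR and capillary separation.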

[4] = target: Nuclear respiratory factor 1 (Homo sapiens) (UniProt Q16656); assay: ATG_NRF1_CIS: Attagene CIS-FACTORIAL HepG2 Assay for human Nuclear Respiratory Factor 1 (NRF1) Orphan Gene (AID 2282987); details: HepG2 NRF1 cis-element reporter, Attagene multiplex; actives raise or lower the signal
Method in brief: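 Endogenous NRF1-driven reporter transcription in transfected HepG2 cells after 24 h treatment. Readout: RT-PCR products, 6-FAM labelled and resolved by capillary electrophoresis; changes fitted both directions relative to DMSO.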

[5] = ATG_NFI_CIS: Attagene CIS-FACTORIAL HepG2 Assay for human Nuclear Factor I (NFI) (AID 2282989); details: HepG2 cis-regulatory reporter, NFI response element transcription; actives raise or lower the signal
Method in brief: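 Transient MRTU transfection of HepG2 → 24 h chemical dosing → total RNA, oligo(dT) RT → PCR, 6-FAM primer extension, HpaI cut → capillary electrophoresis. Endpoint fitted bidirectionally relative to DMSO.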

[6] = target: Myc proto-oncogene protein (Homo sapiens) (UniProt P01106); assay: ATG_Myc_CIS: Attagene CIS-FACTORIAL HepG2 Assay for human Myelocytomatosis (Myc) Proto-Oncogene Transcription Factor (AID 2282990); details: HepG2, Attagene cis-reporter transcription factor activity; actives raise or lower the signal
Method in brief: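 Fluorescence intensity of reporter-specific cDNA fragments, separated by capillary electrophoresis, gives the signal. Transfected HepG2 cells carrying cis-promoter reporter constructs are incubated with compound for 24 h; DMSO serves as baseline.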

[7] = ATG_NF_kB_CIS: Attagene CIS-FACTORIAL HepG2 Assay for human Nuclear Factor Kappa B (NF-kB) (AID 2282991); details: HepG2 Attagene cis-factorial NF-kB reporter mRNA; actives raise or lower the signal
Method in brief: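 Readout is reporter transcript level, gain or loss versus DMSO, measured 24 h post-dose via RT-PCR, fluorescent labelling and capillary electrophoresis. Human HepG2 liver cells carried transiently transfected CIS reporter constructs reflecting endogenous factors.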

[8] = ATG_NRF2_ARE_CIS: Attagene CIS-FACTORIAL HepG2 Assay for human Nuclear Factor Erythroid 2 Related Factor 2 (NFR2) response to Antioxidant Response Elements (ARE) (AID 2282992); details: HepG2 Attagene ARE/NRF2 reporter, transcription factor activity; actives raise or lower the signal
Method in brief: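 Endogenous transcription factor activity read out as reporter transcript levels (RT-PCR plus capillary electrophoresis, fluorescence) in transiently transfected HepG2 cells. Measured at 24 h after dosing; gain or loss of signal fitted versus DMSO.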

[9] = ATG_Oct_MLP_CIS: Attagene CIS-FACTORIAL HepG2 Assay for human Octamer-Binding Transcription Factor (Oct) (AID 2282993); details: HepG2 Attagene cis-factorial Oct reporter, mRNA; actives raise or lower the signal
Method in brief: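 Transient MRTU transfection of HepG2 → 24 h compound treatment → RNA isolation, reverse transcription, PCR → 6-FAM primer extension, HpaI digest → capillary electrophoresis. Activity fitted both directions against DMSO.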

[10] = target: Cellular tumor antigen p53 (Homo sapiens) (UniProt P04637); assay: ATG_p53_CIS: Attagene CIS-FACTORIAL HepG2 Assay for human p53 Transcription Factor (AID 2282994); details: HepG2 p53 cis-element reporter, Attagene mRNA; actives raise or lower the signal
Method in brief: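 Endogenous p53 activity read in transiently transfected HepG2 from a cis-element-driven reporter transcript after 24 h exposure. RNA reverse-transcribed, PCR-amplified, fluorescently labelled and sized by capillary electrophoresis; gain or loss fitted against DMSO baseline.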

[11] = BSK_3C_TissueFactor: BioMAP Diversity Plus: 3C Assay for Tissue Factor Biomarker Activity (AID 2282997); details: BioMAP 3C HUVEC, tissue factor biomarker readout; actives raise or lower the signal
Method in brief: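 Tissue factor on primary human umbilical vein endothelium was read by ELISA 24 h after dosing, gain or loss relative to DMSO. Cytotoxicity ran alongside via SRB (0.1%, TCA-fixed, 560 nm).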

[12] = BSK_3C_uPAR: BioMAP Diversity Plus: 3C Assay for Urokinase-type plasminogen activator receptor (uPAR) Biomarker Activity (AID 2282998); details: BioMAP 3C HUVEC, uPAR biomarker ELISA; actives raise or lower the signal
Method in brief: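 ELISA readout of uPAR on human vascular endothelium (umbilical vein primary cells), taken 24 h after chemical dosing. Increases and decreases are both fitted relative to DMSO vehicle.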

[13] = BSK_3C_VCAM1: BioMAP Diversity Plus: 3C Assay for Vascular cell adhesion molecule 1 (VCAM1) Biomarker Activity (AID 2282999); details: BioMAP 3C HUVEC, VCAM1 ELISA, cytokine-stimulated; actives raise or lower the signal
Method in brief: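 HUVEC primary cells, 24 h compound exposure; VCAM-1 by ELISA; gain/loss of signal fitted bidirectionally vs DMSO baseline.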

[14] = BSK_4H_Eotaxin3: BioMAP Diversity Plus: 4H Assay for Eotaxin 3 Biomarker Activity (AID 2283000); details: primary human endothelial cells (HUVEC); actives raise or lower the signal
Method in brief: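 Human umbilical vein endothelial cells (BSK_4H system) dosed with test chemical; Eotaxin-3 (CCL26) measured by ELISA 24 h after dosing. Bidirectional curve fitting relative to DMSO negative control as baseline.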

[15] = target: human Peroxisome Proliferator-activated Receptor alpha (PPARa), PPARA (gene 5465) (UniProt Q07869); assay: ATG_PPARa_TRANS: Attagene TRANS-FACTORIAL HepG2 Assay for human Peroxisome Proliferator-activated Receptor alpha (PPARa) (AID 2283001; active = hit-call score of the fitted dose curve at least 0.9, where 1 is the maximum)
Method in brief: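 HepG2, transient MRTU transfection, 24 h treatment. RT-PCR → FAM labelling → capillary electrophoresis. Fit vs DMSO, positive direction.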

[16] = target: human Peroxisome Proliferator-activated Receptor delta (PPARd), PPARD (gene 5467) (UniProt Q03181); assay: ATG_PPARd_TRANS: Attagene TRANS-FACTORIAL HepG2 Assay for human Peroxisome Proliferator-activated Receptor delta (PPARd) (AID 2283002; active = hit-call score of the fitted dose curve at least 0.9, where 1 is the maximum)
Method in brief: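 Fluorescence from capillary electrophoresis of labelled RT-PCR reporter fragments gives the signal; DMSO sets baseline. Cells: HepG2 transiently carrying GAL4-UAS reporter units plus chimeric nuclear receptor-Gal4 proteins, exposed to chemicals for 24 h.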

[17] = target: Hepatocyte nuclear factor 4-alpha (Homo sapiens) (UniProt P41235); assay: ATG_HNF4a_TRANS: Attagene TRANS-FACTORIAL HepG2 Assay for human Hepatocyte Nuclear Factor 4 alpha (HNF4a) (AID 2282982; active = hit-call score of the fitted dose curve at least 0.9, where 1 is the maximum); details: HepG2 HNF4a transactivation reporter, mRNA readout
Method in brief: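 Endpoint reflects transcriptional activation of a GAL4-UAS reporter by an HNF4a-GAL4 chimera in transfected HepG2 cells, 24 h post-dosing. Fluorescence from RT-PCR products separated by capillary electrophoresis; DMSO baseline.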

[18] = ATG_M_06_TRANS: Attagene TRANS-FACTORIAL HepG2 Assay for M06 Transcription Factor (Internal Marker) (AID 2282983; active = hit-call score of the fitted dose curve at least 0.9, where 1 is the maximum); details: HepG2 Attagene TRANS M06 internal marker reporter
Method in brief: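 Background-control reporter readout: after 24 h chemical exposure of transiently transfected HepG2 (GAL4-UAS reporter units), mRNA quantified by RT-PCR with fluorescent labeling and capillary electrophoresis. Gain-of-signal fitting against DMSO baseline.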

[19] = target: Nuclear receptor subfamily 4 group A member 2 (Homo sapiens) (UniProt P43354); assay: ATG_NURR1_TRANS: Attagene TRANS-FACTORIAL HepG2 Assay for human Nuclear Receptor Related Protein 1 (NURR1) (AID 2282985; active = hit-call score of the fitted dose curve at least 0.9, where 1 is the maximum); details: HepG2 Attagene TRANS reporter, mRNA readout
Method in brief: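 Endpoint: reporter mRNA increase relative to DMSO. HepG2 cells transfected with reporter units, treated 24 h; RNA processed by RT-PCR, labelling, HpaI digestion and capillary electrophoresis.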

[20] = target: Transcriptional activator Myb (Homo sapiens) (UniProt P10242); assay: ATG_Myb_CIS: Attagene CIS-FACTORIAL HepG2 Assay for human Myeloblastosis (Myb) Proto-Oncogene Transcription Factor (AID 2282986); details: HepG2 Attagene CIS-FACTORIAL Myb reporter transcription; actives raise or lower the signal
Method in brief: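 Reporter mRNA is quantified by RT-PCR and capillary electrophoresis 24 h after dosing HepG2 cells transfected with cis-regulated reporter units, which track endogenous transcription factor activity. Gain and loss of signal are fitted versus DMSO baseline.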

Measured: AC50

Sequence of Myc proto-oncogene protein (Homo sapiens) (P01106 whole entry, looked up, the tested form may be a part): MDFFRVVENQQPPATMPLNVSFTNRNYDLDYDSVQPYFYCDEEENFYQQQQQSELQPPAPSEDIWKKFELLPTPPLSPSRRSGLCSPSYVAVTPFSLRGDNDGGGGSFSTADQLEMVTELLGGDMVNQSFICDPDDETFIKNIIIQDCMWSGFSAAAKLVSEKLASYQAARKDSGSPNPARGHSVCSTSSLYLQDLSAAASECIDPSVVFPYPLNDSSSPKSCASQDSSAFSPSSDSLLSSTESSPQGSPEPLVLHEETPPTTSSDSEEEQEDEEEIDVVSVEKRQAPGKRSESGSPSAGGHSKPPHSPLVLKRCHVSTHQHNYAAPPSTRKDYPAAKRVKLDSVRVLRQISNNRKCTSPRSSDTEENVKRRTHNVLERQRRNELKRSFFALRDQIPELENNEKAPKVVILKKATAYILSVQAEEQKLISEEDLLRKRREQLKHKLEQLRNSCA
Sequence of Hepatocyte nuclear factor 4-alpha (Homo sapiens) (P41235 whole entry, looked up, the tested form may be a part): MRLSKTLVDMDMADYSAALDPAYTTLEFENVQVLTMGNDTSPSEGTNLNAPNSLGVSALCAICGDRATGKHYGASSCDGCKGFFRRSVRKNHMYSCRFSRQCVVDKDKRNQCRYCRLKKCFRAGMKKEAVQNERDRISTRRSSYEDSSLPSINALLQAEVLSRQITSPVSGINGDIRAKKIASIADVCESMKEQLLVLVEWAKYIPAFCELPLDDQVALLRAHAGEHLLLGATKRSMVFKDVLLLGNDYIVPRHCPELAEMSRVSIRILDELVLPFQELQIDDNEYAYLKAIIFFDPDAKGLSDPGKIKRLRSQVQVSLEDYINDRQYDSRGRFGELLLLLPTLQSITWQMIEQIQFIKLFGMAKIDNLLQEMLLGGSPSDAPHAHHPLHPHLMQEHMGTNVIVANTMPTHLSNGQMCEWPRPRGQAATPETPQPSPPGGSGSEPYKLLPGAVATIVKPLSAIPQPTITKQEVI
Sequence of human Peroxisome Proliferator-activated Receptor alpha (PPARa), PPARA (gene 5465) (Q07869 whole entry, looked up): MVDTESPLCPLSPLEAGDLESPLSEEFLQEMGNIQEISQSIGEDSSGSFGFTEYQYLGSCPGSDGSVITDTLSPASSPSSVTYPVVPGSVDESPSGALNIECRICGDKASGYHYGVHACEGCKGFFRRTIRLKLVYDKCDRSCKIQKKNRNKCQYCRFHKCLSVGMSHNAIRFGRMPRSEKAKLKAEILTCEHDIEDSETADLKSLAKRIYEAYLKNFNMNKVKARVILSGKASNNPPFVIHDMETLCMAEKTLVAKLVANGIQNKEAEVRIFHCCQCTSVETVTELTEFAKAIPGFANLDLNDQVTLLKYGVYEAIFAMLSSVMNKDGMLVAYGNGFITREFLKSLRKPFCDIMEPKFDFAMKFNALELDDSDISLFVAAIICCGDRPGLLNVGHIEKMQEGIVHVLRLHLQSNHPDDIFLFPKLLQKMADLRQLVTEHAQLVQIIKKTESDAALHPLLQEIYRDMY
Sequence of Transcriptional activator Myb (Homo sapiens) (P10242 whole entry, looked up): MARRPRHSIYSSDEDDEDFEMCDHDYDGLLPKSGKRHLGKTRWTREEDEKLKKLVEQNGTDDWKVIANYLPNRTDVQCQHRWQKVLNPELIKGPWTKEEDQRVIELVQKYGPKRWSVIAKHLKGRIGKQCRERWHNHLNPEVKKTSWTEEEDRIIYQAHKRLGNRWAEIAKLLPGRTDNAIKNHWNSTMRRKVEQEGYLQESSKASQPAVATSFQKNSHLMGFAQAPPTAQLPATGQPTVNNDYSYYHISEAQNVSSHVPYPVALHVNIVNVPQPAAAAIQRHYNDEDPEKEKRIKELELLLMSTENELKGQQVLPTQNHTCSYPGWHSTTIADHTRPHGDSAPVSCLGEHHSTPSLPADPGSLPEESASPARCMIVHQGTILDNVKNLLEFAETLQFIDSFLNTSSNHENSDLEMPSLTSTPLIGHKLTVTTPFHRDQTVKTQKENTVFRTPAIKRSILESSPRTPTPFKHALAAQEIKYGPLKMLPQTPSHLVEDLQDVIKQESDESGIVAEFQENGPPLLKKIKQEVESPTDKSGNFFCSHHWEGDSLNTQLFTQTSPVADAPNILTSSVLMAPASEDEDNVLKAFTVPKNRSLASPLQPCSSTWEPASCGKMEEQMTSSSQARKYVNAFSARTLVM
Sequence of Oxysterols receptor LXR-beta (Homo sapiens) (P55055 whole entry, looked up, the tested form may be a part): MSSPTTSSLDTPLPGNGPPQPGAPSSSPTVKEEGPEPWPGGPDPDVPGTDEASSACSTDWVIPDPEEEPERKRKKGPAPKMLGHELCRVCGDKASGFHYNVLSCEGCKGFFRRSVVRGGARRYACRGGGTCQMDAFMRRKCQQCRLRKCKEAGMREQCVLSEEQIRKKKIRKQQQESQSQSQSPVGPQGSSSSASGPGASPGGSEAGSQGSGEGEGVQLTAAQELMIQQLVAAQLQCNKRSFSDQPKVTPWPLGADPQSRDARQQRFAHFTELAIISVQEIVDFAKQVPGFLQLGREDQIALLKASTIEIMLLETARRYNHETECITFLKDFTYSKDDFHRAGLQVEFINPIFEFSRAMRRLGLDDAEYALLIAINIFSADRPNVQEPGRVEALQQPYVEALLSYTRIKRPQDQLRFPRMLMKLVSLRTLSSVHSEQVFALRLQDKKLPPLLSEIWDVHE
Sequence of human Peroxisome Proliferator-activated Receptor delta (PPARd), PPARD (gene 5467) (Q03181 whole entry, looked up, the tested form may be a part): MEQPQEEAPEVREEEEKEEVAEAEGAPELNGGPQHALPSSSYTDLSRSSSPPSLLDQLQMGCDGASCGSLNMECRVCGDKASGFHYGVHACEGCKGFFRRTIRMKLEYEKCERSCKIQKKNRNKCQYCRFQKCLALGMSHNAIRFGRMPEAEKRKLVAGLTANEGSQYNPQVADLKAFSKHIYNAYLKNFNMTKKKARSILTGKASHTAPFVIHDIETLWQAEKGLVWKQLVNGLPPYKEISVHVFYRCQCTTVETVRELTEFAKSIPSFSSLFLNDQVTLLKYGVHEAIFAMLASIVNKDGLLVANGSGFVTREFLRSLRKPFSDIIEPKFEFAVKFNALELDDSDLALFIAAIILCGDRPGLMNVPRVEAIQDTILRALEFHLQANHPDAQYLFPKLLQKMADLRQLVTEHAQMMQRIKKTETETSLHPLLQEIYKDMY
Sequence of Nuclear respiratory factor 1 (Homo sapiens) (Q16656 whole entry, looked up): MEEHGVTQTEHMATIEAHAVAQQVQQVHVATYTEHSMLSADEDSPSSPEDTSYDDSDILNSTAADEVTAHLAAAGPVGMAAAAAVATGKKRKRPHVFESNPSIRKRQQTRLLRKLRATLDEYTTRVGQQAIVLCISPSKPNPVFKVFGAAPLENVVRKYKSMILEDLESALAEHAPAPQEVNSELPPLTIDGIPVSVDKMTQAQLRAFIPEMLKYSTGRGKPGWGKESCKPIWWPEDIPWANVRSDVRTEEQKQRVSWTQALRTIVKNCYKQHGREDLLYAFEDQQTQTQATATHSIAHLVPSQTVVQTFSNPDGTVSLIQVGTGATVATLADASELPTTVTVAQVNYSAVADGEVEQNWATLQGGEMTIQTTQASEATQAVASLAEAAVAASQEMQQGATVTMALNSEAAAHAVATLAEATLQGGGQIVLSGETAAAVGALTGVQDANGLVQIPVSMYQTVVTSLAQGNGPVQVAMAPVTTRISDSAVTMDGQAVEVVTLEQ
Sequence of Oxysterols receptor LXR-alpha (Homo sapiens) (Q13133 whole entry, looked up, the tested form may be a part): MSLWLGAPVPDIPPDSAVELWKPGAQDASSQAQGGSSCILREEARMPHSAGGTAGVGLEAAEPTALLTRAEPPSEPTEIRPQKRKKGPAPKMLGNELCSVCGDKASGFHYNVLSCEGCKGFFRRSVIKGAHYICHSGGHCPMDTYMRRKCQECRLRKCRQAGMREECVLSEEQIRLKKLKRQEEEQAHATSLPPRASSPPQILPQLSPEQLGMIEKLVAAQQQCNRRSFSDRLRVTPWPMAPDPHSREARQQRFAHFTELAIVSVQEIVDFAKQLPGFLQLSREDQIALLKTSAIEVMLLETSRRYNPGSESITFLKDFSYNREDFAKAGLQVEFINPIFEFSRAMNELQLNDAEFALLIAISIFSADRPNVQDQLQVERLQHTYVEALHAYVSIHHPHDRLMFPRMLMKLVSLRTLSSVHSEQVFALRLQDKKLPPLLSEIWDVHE
Sequence of Cellular tumor antigen p53 (Homo sapiens) (P04637 whole entry, looked up): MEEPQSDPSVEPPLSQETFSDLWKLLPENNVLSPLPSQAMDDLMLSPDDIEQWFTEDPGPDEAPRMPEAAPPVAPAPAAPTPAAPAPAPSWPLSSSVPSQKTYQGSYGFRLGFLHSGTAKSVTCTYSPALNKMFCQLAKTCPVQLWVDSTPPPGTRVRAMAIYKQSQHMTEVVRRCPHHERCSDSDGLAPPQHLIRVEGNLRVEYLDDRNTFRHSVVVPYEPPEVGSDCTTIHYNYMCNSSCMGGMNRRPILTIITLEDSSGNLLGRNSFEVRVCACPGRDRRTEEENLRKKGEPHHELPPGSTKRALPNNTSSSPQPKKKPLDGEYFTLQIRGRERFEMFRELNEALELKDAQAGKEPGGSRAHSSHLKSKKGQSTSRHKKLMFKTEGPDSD
Sequence of Nuclear receptor subfamily 4 group A member 2 (Homo sapiens) (P43354 whole entry, looked up): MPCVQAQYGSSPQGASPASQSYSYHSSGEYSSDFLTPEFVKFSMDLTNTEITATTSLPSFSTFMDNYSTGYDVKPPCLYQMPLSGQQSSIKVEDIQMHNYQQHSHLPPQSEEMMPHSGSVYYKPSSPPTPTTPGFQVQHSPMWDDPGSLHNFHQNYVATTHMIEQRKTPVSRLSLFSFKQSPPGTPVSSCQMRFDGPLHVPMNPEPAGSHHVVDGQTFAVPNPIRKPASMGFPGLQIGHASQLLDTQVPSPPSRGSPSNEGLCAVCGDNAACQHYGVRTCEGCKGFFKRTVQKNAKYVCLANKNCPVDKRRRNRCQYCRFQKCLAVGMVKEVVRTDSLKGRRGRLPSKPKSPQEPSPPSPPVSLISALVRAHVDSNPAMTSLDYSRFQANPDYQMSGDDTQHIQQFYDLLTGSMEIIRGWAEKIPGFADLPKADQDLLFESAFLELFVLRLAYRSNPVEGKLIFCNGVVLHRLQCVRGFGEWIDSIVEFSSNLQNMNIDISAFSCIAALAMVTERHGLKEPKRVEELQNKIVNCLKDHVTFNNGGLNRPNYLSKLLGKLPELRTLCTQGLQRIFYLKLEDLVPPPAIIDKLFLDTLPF

COc1ccc(/C=C/S(=O)(=O)NC(=O)c2ccc(C)cc2Cl)cc1
inactive: [1] | [2] | [3] | [4] | [5] | [6] | [7] | [8] | [9] | [10] | [11] | [12] | [13] | [14] | [15] | [16]

C1N2CN3CN1CN(C2)C3
inactive: [1] | [2] | [17] | [18] | [19] | [20] | [4] | [5] | [6] | [7] | [8] | [9] | [10] | [11] | [12] | [13] | [14] | [15]

O=C(O)c1cc(N=Nc2ccc(S(=O)(=O)Nc3ccccn3)cc2)ccc1O
inactive: [1] | [17] | [3] | [4] | [5] | [6] | [7] | [8] | [9] | [10] | [11] | [12] | [13] | [14] | [16]

O=C(OC[C@H]1O[C@@H](OC(=O)c2cc(O)c(O)c(OC(=O)c3cc(O)c(O)c(O)c3)c2)[C@H](OC(=O)c2cc(O)c(O)c(OC(=O)c3cc(O)c(O)c(O)c3)c2)[C@@H](OC(=O)c2cc(O)c(O)c(OC(=O)c3cc(O)c(O)c(O)c3)c2)[C@@H]1OC(=O)c1cc(O)c(O)c(OC(=O)c2cc(O)c(O)c(O)c2)c1)c1cc(O)c(O)c(OC(=O)c2cc(O)c(O)c(O)c2)c1
active: [11] 7.77 µM | [13] 11.2 µM | [14] 8.95 µM
inactive: [1] | [2] | [17] | [18] | [4] | [5] | [6] | [7] | [8] | [9] | [10] | [12] | [15]

O=C(O)c1cccc(N(Cc2cccnc2)c2ccc(OC(F)F)c(OC(F)F)c2)c1
inactive: [1] | [17] | [18] | [3] | [20] | [4] | [5] | [6] | [8] | [9] | [12] | [13] | [15] | [16]
active: [7] 27.7 µM | [10] 35.7 µM | [11] 14.7 µM | [14] 12.9 µM

O=C1OC(=O)C2C3C=CC(C3)C12 (configuration not stated)
inactive: [1] | [17] | [3] | [20] | [4] | [5] | [6] | [8] | [9] | [10] | [11] | [12] | [13] | [14] | [15] | [16]

CNCc1ccc(NC(=O)c2c[nH]c3c2C(=O)CCC3)cc1
active: [8] 56.6 µM
inactive: [1] | [2] | [17] | [18] | [3] | [19] | [4] | [5] | [6] | [7] | [9] | [10] | [11] | [12] | [13] | [14] | [16]
